Results: PubChem BioAssay
“And” between values parts separate entries of the source, which are not always exact repeats. Equal entries are not always repeated. Results filed as inconclusive are left out. The source made the active and inactive calls.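 The calls were made as follows, unless noted: active = mean z-score across replicates of 1.96 or higher in either the MELAS or the Rieske mutant cell line; inactive = the rest.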

Columns and labels:
[1] = viability loss in pontine glioma line – cell-based, SU-DIPG-XXV, MIPE5.0, CellTiter-Glo, qHTS, dose response (AID 1347065; cut-off not given, nearly all actives have AC50 up to about 26 µM;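 also: cells exposed to compound for 48 hours before ATP readout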); details: CellTiter-Glo ATP luminescence
[2] = JHH-DIPG-1 glioma cell viability, MIPE5.0 library, CellTiter-Glo luminescence, qHTS (AID 1347067; cut-off not given, nearly all actives have AC50 up to about 26 µM;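 also: cells exposed to compound for 48 hours before readout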); details: JHH-DIPG-1 glioma viability, CellTiter-Glo ATP luminescence
[3] = SU-DIPG-XXV glioma cell viability, MIPE5.0 library, qHTS (AID 1347068; cut-off not given, nearly all actives have IC50 up to about 30 µM)
[4] = sensitizers of A549 cells to miR-34 induction, primary screen, imaging, A549 dox-inducible miR-34, nuclei and caspase counts (AID 1347080;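 active = compounds whose cell count with miR-34 switched on is under 0.7 times the count with it off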); details: A549 miR-34 inducible, Hoechst nuclei count, 48 h
[5] = survival rescue of mitochondrial mutant cells in low glucose, primary screen, MELAS cybrids, Rieske KO mouse fibroblasts, CellTiter-Glo (AID 1508586);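 also: z relative to plate mean and SD of compound and empty wells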
[6] = molecular target: NAD(+) hydrolase SARM1 (Homo sapiens) (UniProt Q6SZW1); experiment: SARM1 TIR NADase inhibitors, cell lysate, NAD-Glo luminescence (AID 1508614;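 active = compound whose remaining NAD level is above about 45 nM, limit read from the data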;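 also: higher remaining NAD means stronger inhibition of SARM1 NADase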); details: SAM-TIR HEK293T lysate NADase, at 1 µM, stronger effect = higher value
[7] = molecular target: Mitogen-activated protein kinase 7 (Homo sapiens) (UniProt Q13164); experiment: ERK5 transactivation activators in reporter cells, primary screen, cell-based, HTS (AID 1508626;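 active = luciferase signal above three times the same-plate solvent-only control wells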;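 also: luciferase driven by Gal4-ERK5 fusion binding five Gal4 sites before minimal TATA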); details: HeLa Gal4-ERK5 transactivation, 18 h, at 5 µM, stronger effect = higher value
[8] = viability rescue of complex I mutant cybrids, primary screen, cell-based, galactose medium, ATP luminescence (AID 1645843;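 active = z-score of at least 1.8 in each of two replicates, scored against plate mean and spread of sample wells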;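 also: positive z means more ATP and so rescue of galactose-driven cybrid death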); details: complex I mutant cybrid cells, 72 h, stronger effect = higher value

Sequence of Mitogen-activated protein kinase 7 (Homo sapiens) (Q13164 whole entry, looked up, the tested form may be a part): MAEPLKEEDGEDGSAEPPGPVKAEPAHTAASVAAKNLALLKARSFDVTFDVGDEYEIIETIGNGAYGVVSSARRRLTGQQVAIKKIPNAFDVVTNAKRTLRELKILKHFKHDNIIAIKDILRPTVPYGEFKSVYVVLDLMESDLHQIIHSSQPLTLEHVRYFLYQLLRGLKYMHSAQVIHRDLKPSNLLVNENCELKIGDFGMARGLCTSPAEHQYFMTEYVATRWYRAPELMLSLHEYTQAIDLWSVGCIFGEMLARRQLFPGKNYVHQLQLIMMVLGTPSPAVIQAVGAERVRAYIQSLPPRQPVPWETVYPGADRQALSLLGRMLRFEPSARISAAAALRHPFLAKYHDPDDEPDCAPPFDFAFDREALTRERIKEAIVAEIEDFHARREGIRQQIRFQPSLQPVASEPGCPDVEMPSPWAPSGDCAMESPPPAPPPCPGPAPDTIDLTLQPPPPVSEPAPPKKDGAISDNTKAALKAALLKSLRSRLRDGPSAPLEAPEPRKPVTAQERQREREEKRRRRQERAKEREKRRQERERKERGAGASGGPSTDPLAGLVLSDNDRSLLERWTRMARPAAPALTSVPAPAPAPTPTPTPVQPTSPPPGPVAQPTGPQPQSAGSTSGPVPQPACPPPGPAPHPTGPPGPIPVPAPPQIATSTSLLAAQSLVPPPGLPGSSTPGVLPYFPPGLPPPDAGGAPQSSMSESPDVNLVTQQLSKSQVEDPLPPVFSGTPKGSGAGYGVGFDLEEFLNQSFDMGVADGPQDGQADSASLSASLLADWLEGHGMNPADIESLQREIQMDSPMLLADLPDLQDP
Sequence of NAD(+) hydrolase SARM1 (Homo sapiens) (Q6SZW1 whole entry, looked up, the tested form may be a part): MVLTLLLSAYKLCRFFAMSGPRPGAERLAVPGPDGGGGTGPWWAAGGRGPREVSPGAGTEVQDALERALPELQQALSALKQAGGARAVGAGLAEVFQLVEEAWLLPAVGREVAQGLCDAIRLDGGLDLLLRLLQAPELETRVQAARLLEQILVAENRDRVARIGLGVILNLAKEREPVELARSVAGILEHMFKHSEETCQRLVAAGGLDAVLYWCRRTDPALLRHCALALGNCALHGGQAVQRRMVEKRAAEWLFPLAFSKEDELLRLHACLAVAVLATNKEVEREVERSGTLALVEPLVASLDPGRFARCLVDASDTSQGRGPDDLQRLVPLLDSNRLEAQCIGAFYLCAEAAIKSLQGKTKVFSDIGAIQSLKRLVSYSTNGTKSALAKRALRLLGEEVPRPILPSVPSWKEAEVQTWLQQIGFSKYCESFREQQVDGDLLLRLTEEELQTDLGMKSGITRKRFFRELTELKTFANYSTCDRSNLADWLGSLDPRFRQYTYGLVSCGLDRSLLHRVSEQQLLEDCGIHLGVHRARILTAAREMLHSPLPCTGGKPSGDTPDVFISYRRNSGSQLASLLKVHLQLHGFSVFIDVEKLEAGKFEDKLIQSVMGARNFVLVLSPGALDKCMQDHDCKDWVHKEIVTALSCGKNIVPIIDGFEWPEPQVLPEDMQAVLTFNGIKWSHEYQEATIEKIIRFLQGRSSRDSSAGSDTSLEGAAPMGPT

**Q.** What does the source list for `CN(Cc1cc(Br)cc(Br)c1N)C1CCCCC1`?
**A.** AC50 [1]: 16.6 µM (active); AC50 [2]: 26.3 µM (active); outcome [3]: inactive; fold change ([4]; stronger effect = lower value, cell number ratio, induced over uninduced): 0.928 (inactive) and 0.903 (inactive) and 0.881 (inactive); fold change ([4]; measured here: relative caspase fold change +Dox/-Dox): 0.942 and 3.08 and 1.05; cell count ([4]; measured here: total cells with miR-34 induction, stronger effect = lower value): 8160 and 11000 and 9390; cell count ([4]; measured here: total cells without miR-34 induction): 8790 and 12200 and 10700; z-score ([5]; MELAS cybrid survival, CellTiter-Glo 48 h, stronger effect = higher value): -0.2 (inactive) and -0.238 (inactive) and -0.0697 (inactive); z-score ([5]; Rieske KO mouse fibroblast survival, CellTiter-Glo 72 h): 0.932 and -0.166 and 0.184; remaining NAD [6]: 10 nM (inactive); luciferase signal [7]: 56 AU (inactive); z-score [8]: -1.71 (inactive)
